Drawing on PubChem BioAssay AID1508600 (Functional Genomics Laboratory (NCATS/FGL), 2020), this text covers z-score for 108 sequences.

In all, about 53,000 sequences went through this assay and about 3,700 (7%) were called active. Only a selection was taken, and actives are over-represented in it overall. Values without a mark were called inactive.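 The calls were made as follows: active = gene knockdowns whose robust z-score for IL-1 alpha signal is at least 2 or at most -2, so actives lie on both sides; inactive = the rest.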

This test is described as follows: Components of the Cytosolic LPS Sensing Pathway: Gene Identification via Genome-wide siRNA Screen.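 Also: robust z of the log signal after scaling to non-targeting control siRNA wells of the plate.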 The note with it: RAW264.7 macrophages, IL-1a HTRF, actives lie on both sides, screened at 100 nM (by protocol), cells primed 5 h with Pam3CSK4 first. In a few lines: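 Read-out: IL-1a HTRF on supernatant, divided by plate negative-control median ×100, log-transformed and converted to robust z-score. Cells were RAW264.7 given 100 nM siRNA, Pam3CSK4-primed 5 hours, then LipidA-transfected 24 hour.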
In general terms: TR-FRET usually uses a lanthanide donor and a delayed reading to cut background.
GCUGCCUCAUUUCUGGAUGTT against Klk11: the z-score was 1.1.

Regarding GCCCUACCUUACCUGAUACTT against Rab17, the z-score was 2.03 (active).

In the case of CCAUGAGGAUGAUUACCUATT against Cnga2, the z-score was -0.947.

For GGCCAAGUGCACCAUCCUATT against Gng13, the z-score was -0.852.

For GCUGAUGUAAGUAUUCUAGTT against Pdcl, the z-score was 0.1.

GGACCAGCUAAAUAUUAGUTT against Rgs2: the z-score was -0.315.

For ACUUCACCAUGGUACCCGGTT against Tspo, the z-score was 1.06.

As for GGUACCGGAGUCUGAAACATT against Drp2, the z-score is -2.53 (active).

For GGAUAAAAUUGAGUCUAUGTT against Was, the z-score was 1.81.

Turning to GGUAGAGAACCAGAGGCAUTT against Ninj2, the z-score is -0.164.

With GAUCCUCACGAAAUAGGUATT against Olfr1372-ps1, the z-score was 0.737.

With GGUGCAGAAUCUCUCAUUGTT against Mrpl30, the z-score is -2.14 (active).

Regarding GGAAUCUCGGAGGAAAACUTT against Hyou1, the z-score was 1.99.

Consider GGCAGUUAUGAUAAAGAUUTT against Slc25a16, for which the z-score is -0.896.

As to GGAGAUCACAGCAAUCCGATT against Ccna1, the z-score is -1.01.

As to GGGACUCUAAAAACAAUGATT against Zkscan14, the z-score is 2.67 (active).

For CCGACCAGAAGCUUUAAAGTT against Msrb1, the z-score is 1.05.

As to GCUAGGUAUACAGCCAAAGTT against Spryd4, the z-score was -0.699.

For GGAAACACCAAGAUUCCAGTT against Sprr3, the z-score is -0.445.

Regarding GCUUGAUAUAGUAUCCUUUTT against Prpf38b, the z-score is -2.05 (active).

For CCUUCUCUUUGCUCUAUGUTT against Olfr1284, the z-score was -0.647.

As to CCAAUCUCCUGUUGUUAAATT against Mlf1, the z-score is 0.557.

For the sequence GGGCUAGCCUAGAUAAAAATT against Sltm, the z-score is -1.38.

Consider CCGAACCUUCAGCUACACATT against Keap1, for which the z-score was 0.0133.

For GCAAGACCCAAGAGUUACATT against Soat2, the z-score was -2.07 (active).

Turning to GGUAUACCAAGAAGCUAAGTT against Kctd14, the z-score was -0.855.

In the case of GCUACGUAAACGGAAGGCUTT against Abraxas1, the z-score is 0.272.

GGAACUUUAUGUCUCCUACTT against Lrrc56: the z-score was -0.988.

For the sequence GGUUAUAUUAUGUAGCCUATT against Klf17, the z-score is 0.332.

With GGAGGUAGGAGCCAUAAGATT against Pter, the z-score is -0.58.

Regarding GGGAGUUGAGAAGACAUAATT against Lim2, the z-score was 0.223.

As for GGCCGAAUUGUGUCUUGGUTT against Dnmt3a, the z-score was -1.71.

On to GGCGAAAUGGUAAACCGAGTT against Adgrg2, for which the z-score is 0.0183.

Regarding GGCAGUUUCUGUGCUAUACTT against Olfr984, the z-score is -2.49 (active).

As for CGUUUAUUGUAACCAGAAUTT against Fam168b, the z-score was 0.263.

With GGCUAUGGAAACCACCACATT against Nrg3, the z-score is -1.21.

For GGAAUAAUCAAGCUAGGGATT against Satb2, the z-score was -2.2 (active).

With GGAGAAAGCUUACUGCCUUTT against Lrrc6, the z-score was -0.959.

Consider GGUACCUUCAUCUUGGUGGTT against Olfr699, for which the z-score is -0.017.

For CCCAACAUAUUUUUUAGCATT against Hmgcll1, the z-score was -0.506.

As to “GGAACACUGUGAGAACAAGTT against Peak1”, the z-score is 0.124.

Regarding GUGCUAUUCAUGCACAGCATT against Psca, the z-score is 0.0658.

Turning to CGGAUUAGAAGAGCCAAACTT against Cd59b, the z-score was 0.352.

As for GGUGAAGUCACUAAUCUUUTT against Prpf19, the z-score is 1.12.

GGCUGACAGUAACAAGUGGTT against Fignl1: the z-score is 3.72 (active).

As to GUCCAGAGUGACCACAUUUTT against Pemt, the z-score was -0.471.

GGAGGCAGCUCCUAUGAUGTT against Rbm28: the z-score is 0.378.

On to GGUCUCUCAUUACCACAUUTT against Olfr69, for which the z-score is 1.75.

Regarding “GCUCCUGGGAUACGUAUUATT against Abhd16a”, the z-score was -2 (active).

With GGAUGAGUUUUUAAAGUCATT against Otop2, the z-score is -0.883.

On to GGUUGCUAUGAUUUUUGUUTT against Itsn1, for which the z-score is 0.52.

As for GGCAUUCAAACCUCUCGUGTT against Dcn, the z-score is -0.921.

On to GGUGUCAAGAAGAAUGUCCTT against Megf11, for which the z-score is 3.2 (active).

Take CGAAAGCAUUGCCUACUUUTT against Anks3: the z-score was 0.843.

As for GGUCGAGGACAAAAAAAAATT against Dner, the z-score was -2.27 (active).

On to GCUCACUUGAUUCUGGUAATT against Ifnz, for which the z-score was 0.416.

Turning to GGAACUUGGAAUUUAGUUGTT against Pla2g4b, the z-score is 1.43.

Regarding GGAUUCUGAAAUCAGUGCUTT against Capn8, the z-score was 1.52.

Consider GGCAUUCGAAGGGACAGAUTT against Arg2, for which the z-score is -2.06 (active).

Take GGCCAAACUGGAUUACUUATT against Tmprss11c: the z-score was 1.26.

Take “CCUUCCAACUCUUCUCCUCTT against H2-T3”: the z-score is 0.915.

Regarding GGAGAAUGCCCUGAUAUAGTT against Hyal5, the z-score is 1.56.

As to CGCAAGAUCCUCAAACGAGTT against Proc, the z-score was -0.358.

On to GCAAUGAGUACUAUCAUACTT against Gnal, for which the z-score was -2.71 (active).

Take CCUCGAGAGACUUUCAUGGTT against F2: the z-score was -0.475.

As for GGUGACUGACAGCUGCCAATT against Prima1, the z-score is 0.0318.

As for CCUCCAGAUAACAAAUGCATT against Dlx3, the z-score was 0.335.

With GGACAAAGCAAUCCACAUCTT against Wdr55, the z-score is -0.564.

For the sequence GGCCAAGGUCAAUAACUCCTT against Rfc1, the z-score was -0.755.

GAGCCAAGUACCAUCUAUATT against Olfr389: the z-score was 2.28 (active).

On to GCAGUGUCUAGGACAGUCATT against Pdcd5, for which the z-score is 0.0243.

CCCUAGAAUUAUAUCCUGUTT against Col4a1: the z-score was -0.494.

With GGAUGCUGUAACACUUUAUTT against Bcl6, the z-score is 3.31 (active).

With GGUUCUUAACCUCAGCAGUTT against Omg, the z-score was -0.541.

As for UUAAGCCGCUUUUGAAGCUTT against Olfr1200, the z-score is 0.812.

As to CGUCCCUAGUAUAAAAAGATT against Cxxc5, the z-score is -0.273.

Take GCUGUUGUAACCAUAACAGTT against Ntsr1: the z-score is 0.439.

GGAAAUACCCUGAUAGCCATT against Etl4: the z-score was 0.215.

For GAACUACCUGGACUUCCACTT against Cox6b1, the z-score was 2.5 (active).

As to CGCAGUACCUAUUUGAGCGTT against Hs6st1, the z-score is 1.62.

For CGUAGAAGUUGAUGAGUCATT against Numb, the z-score is -1.05.

Turning to GGAAGGUGAAGCCAGUUUCTT against Traf3ip2, the z-score is 2.02 (active).

Consider CGCGCUUCUACUUUUUUUATT against Nkx2-1, for which the z-score is 0.406.

Consider GGUUUUAUCAGAAUGUCAGTT against Atpaf2, for which the z-score is 0.464.

Consider CGUACUGGUACGGAAGCGUTT against Adck1, for which the z-score was 0.279.

GGAUCGGUGAGAUUGUAGCTT against Phyhd1: the z-score is -0.177.

Take GGCCAUCUCCUUCAACUAUTT against Ugt2a1: the z-score was 1.24.

GCCAAUUUUGAACCACUACTT against Itga8: the z-score is -0.56.

Consider GGUCACGUCAGCAAAGCAATT against B930095G15Rik, for which the z-score was -2.73 (active).

For GGCAUCUUCAUGUACUUGCTT against Olfr1445, the z-score is 1.5.

For GGGUUCUCAAGGUUGCAUUTT against Frs3, the z-score is 1.15.

On to GGAAUAUUGUGGCCUUAUATT against Bnip3, for which the z-score is 0.489.

In the case of GGGAGGGAAUAGUCAAAAATT against Timm17b, the z-score is 0.909.

On to GGACGUAACAAAAUGUUCUTT against P2ry12, for which the z-score is 0.578.

Take GGACCGUCAGUGUCAUGGATT against Zfp397: the z-score is -2.55 (active).

Regarding CCAGAAGAACAAGGAAGUATT against Gm6460, the z-score is -0.914.

On to GGUAUAUUGUGCCAGCACATT against Olfr705, for which the z-score was 0.00345.

As to GCACCAUCGACUAAUCAAATT against 1700029J07Rik, the z-score was 1.12.

As to GGAGCAUUUGUUUCCAAGATT against Cd38, the z-score is -1.33.

For GCCUGUGGCUUAAACUUCATT against Vat1l, the z-score was 0.11.

Take GGCUCUAACUGUGAGAAGATT against Dll3: the z-score was -2.44 (active).

In the case of GCCAUGUUUAAGCAAUUGUTT against Vsx1, the z-score is -0.575.

With GGCUUUACUUCUUGCUGUGTT against Olfr1412, the z-score was -0.918.

On to GCUAGAUUUCUACUGUGUCTT against Mindy1, for which the z-score is 0.527.

Consider GGUUGGUGAUGGCACAAACTT against Cct8, for which the z-score was -0.469.

For the sequence GGUAUCCAGAUGAAAGAUGTT against Nlrp10, the z-score was -1.13.

In the case of GGCAGAACCCUUUGAUGACTT against Fos, the z-score was -0.0931.

For the sequence GGCUUAUCAGUCCAUGAAGTT against Dhrs11, the z-score was -0.601.
